# FUS yeast rescue – qHTS for Suppressors of FUS Proteinopathy: Primary screen using FUS-linked yeast assay; 0.24% of 390,000 active; S. cerevisiae FUS-expressing, growth rescue, OD600, 24 h; Potency, µM (series often up to 76.6 µM), hits mostly activators;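 note: plate controls were DMSO vehicle for no effect and reference control for full effect; nearly all actives have a fitted effect of over 55% in size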
#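 Compound concentration series was pinned onto galactose-induced FUS-expressing yeast seeded at OD 0.005. Plates sat 24hr at 30C; absorbance at 600 nm gave growth. DMSO served as background control.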
# aSyn rescue – qHTS of alpha-syn Inhibitors; Yeast expressing alpha-synuclein, growth rescue, BacTiter-Glo, 24 h; Potency, µM (titrated, usually from 46.1 µM), for inactives: at the top dose growth rescue (activation), most hits filed as activators; 0.14% of 370,000 active; note: % of control where 0% means no effect; nearly all actives have a fitted effect of over 65% in size
#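 Readout is rescue of growth in alpha-synuclein-expressing yeast, so inhibitors of toxicity appear as activators. Growth after 24 hr at 30 deg C in galactose medium is quantified by luminescence.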
# TDP43 rescue – qHTS of TDP-43 Inhibitors; TDP-43 expressing yeast growth rescue, BacTiter-Glo, 24 h; Potency, µM (series often up to 46.1 µM), inactives show at the top dose growth rescue (activation), actives largely listed as activators; 1.8% of 410,000 active; AID 652104, 2013; note: % of control where 0% means no effect; nearly all actives have a fitted effect of over 50% in size
#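 Yeast expressing TDP-43 (pregrown in raffinose, seeded at OD600=0.02 in galactose medium) exposed to compounds 24 hr at 30 deg C. Growth read by BacTiter-Glo luminescence; rescue of toxicity appears as increased signal.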
# Abeta yeast res – qHTS for compounds that reverse cellular toxicity of Amyloid beta (A-beta) peptide in yeast: Primary Screen. AID 1347071, 2019. 0.063% of 410,000 active. yeast expressing A-beta42, growth rescue, OD600, 48 h; response scale: 0% DMSO, 100% iron-clioquinol control. Potency, µM (highest dose often 46.1 µM), actives largely listed as activators; note: nearly all actives have a fitted effect of over 55% in size
#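 Growth rescue measured by 600 nm absorbance after 48 h yeast culture at 30 C with compound. Values normalized between DMSO and an equimolar ferric chloride plus clioquinol control.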
# Active calls of the source: *; i = inactive; ? = inconclusive; / = no result shown; [ ] = another dose, or the depositor's remark. Hits are enriched below; roughly 2.1% of the tested compounds scored in any of these assays. Calls come from the whole dose curve; as a rule, active = well fitted curve in the direction sought with a large enough effect; inconclusive = small, poorly fitted or top-dose-only effect, or another doubt; inactive = no such curve, though single readings can be large; an effect the other way counts as inactive or inconclusive. Potency is the fitted concentration of half-maximal effect.
SMILES,FUS yeast rescue,aSyn rescue,TDP43 rescue,Abeta yeast res
O=C(c1ccccc1)c1c[nH]c(C(=O)C(Cl)(Cl)Cl)c1,i,1%,12%,i
N/C(=N\OC(=O)c1ccc(F)cc1)c1cccc([N+](=O)[O-])c1,i,-8%,13µM*,i
O=C(Nc1ccccc1)n1ccc2ccc(-c3ccc4cc[nH]c4c3)cc21,i,/,/,/
COc1ccccc1NS(=O)(=O)c1ccc(Br)s1,i,22%,11µM*,i
COc1ccc(SC[C@H](C)CN2CC[C@H](C(C)(C)C)CCC2=O)cc1,i,-10%,20%,i
COc1ccc(NC(=O)Cn2c(=O)n(Cc3ccco3)c(=O)c3cc(OC)c(OC)cc32)cc1,i,/,20%,i
CC(=O)c1ccc(NC(=O)c2nc(-c3ccccc3)n(-c3ccc(C)cc3)n2)cc1,?,/,18µM*,i
C#CCN1CC(N(C)CCO)CS1(=O)=O (centres undefined),i,/,/,/
COc1ccc2c(CN3CCCCCCC3)cc(=O)oc2c1,i,0%,24%,i
COc1ccc(-c2nc(-c3ccccc3)c(-c3cc([N+](=O)[O-])ccc3C)[nH]2)cc1O,i,18%,9%,i
Cc1ccccc1CSc1nnc(-c2ccncc2)o1,i,7%,14µM*,i
CCN(CC)CCCNc1sc(S(=O)(=O)c2ccccc2)nc1S(=O)(=O)c1ccc(Cl)cc1,i,/,25%,i
O=C(NCc1cccc(Cl)c1)c1ccc2c(Cl)c3c(nc2c1)CCCC3,i,/,11µM*,i
Cc1ccc(-c2cc(-c3ccccc3Cl)[nH]n2)c(O)c1,i,-49%,-1%,i
Cc1cc(C)c(-c2csc(NC(=O)C3=COCCO3)n2)c(C)c1,i,-4%,?,i
N/C(=N/OC(=O)c1cccc([N+](=O)[O-])c1)c1cccc([N+](=O)[O-])c1,i,-9%,3%,i
CCn1cc(S(=O)(=O)c2ccc(C)cc2)c(=O)c2cc(OC)ccc21,i,-6%,0%,i
Cc1cc(SCC(=O)NC(=O)c2cccn2C)nc2ccccc12,i,1%,20µM*,?
NNc1nnc(-c2ccccc2)c(-c2ccccc2)n1,35µM*,3%,-16%,i
Cc1ccc(NS(=O)(=O)c2cc(C(=O)NCCSc3ccc(C)cc3)ccc2C)cc1,i,18%,-12%,i
O=C(NCc1ccc(Cl)cc1)c1cc(-c2cccs2)on1,i,5%,-15%,i
N/C(=N\OC(=O)c1ccccc1Cl)c1cccc([N+](=O)[O-])c1,i,-32%,11µM*,i
COc1ccc(OC)c(CCNC(=O)c2c(C)oc3ncn(CC(C)C)c(=O)c23)c1,?,/,25µM*,i
O=C(O)c1cc2cc(Oc3ccccc3)ccc2[nH]1,i,-5%,18µM*,i
CN(C(=O)COC(=O)C1CCN(S(=O)(=O)c2ccc3c(c2)OCCO3)CC1)C1CCS(=O)(=O)C1 (centres undefined),i,7%,1%,i
SMILES,FUS yeast rescue,aSyn rescue,TDP43 rescue,Abeta yeast res
C=CCN1C(=O)[C@@H](CC(=O)NCCc2ccccc2OC)[C@]2(C(=O)OC)CCCCC=C12,i,/,/,/
O=C(Cc1ccc2c(c1)OCO2)N1CCC(n2nc(-c3ccccc3)oc2=O)CC1,i,/,/,/
CCOc1cc(C(=O)N[C@@H](C)C(=O)N2CCC3(CC2)NCCc2[nH]cnc23)cc(OCC)c1OCC,i,-2%,-4%,i
COc1ccc(Nc2ccccc2NC(=O)c2ccccc2Br)cc1,i,8%,16µM*,i
O=C(Nc1ccc(Cl)c(Cl)c1)N1CCC(c2ccccc2)C1 (centres undefined),i,/,35µM*,i
CC(C)C1C(=O)N(Cc2cn(CCC3OCCO3)nn2)CCS(=O)(=O)N1Cc1ccc(-c2ccc(Cl)cc2)cc1 (centres undefined),?,?,35µM*,i
S=c1[nH]nc(COc2ccc(Cl)cc2)n1Cc1ccco1,i,5%,?,13µM*
Cc1cc(C)c(O)c(-c2n[nH]c3c2C(c2cccc(O)c2)N(Cc2ccco2)C3=O)c1 (centres undefined),32µM*,-1%,-9%,i
S=C(Nc1ccccc1)Nc1nccs1,i,-25%,13µM*,?
Cc1cccc(-c2noc(CCCC(=O)Nc3cccnc3)n2)c1,/,0%,0%,i
CC(=CC(=O)c1ccccc1)c1ccccc1,i,-3%,-10%,i
CN1CCN(C(=O)c2ccc(CNS(=O)(=O)c3cccc(Cl)c3)cc2)CC1,/,2%,0%,i
COc1ccc2sc(-c3ccc(N(C)C)cc3)c(C#CCCO)c2c1,?,7%,35µM*,i
CCOC(=O)C1=CCN(S(=O)(=O)c2ccccc2F)C1c1ccc(Cl)cc1 (centres undefined),i,13%,16µM*,i
CC(C)(C)C(=O)NC1CCCCN(Cc2ccc(Cl)cc2)C1=O (centres undefined),i,/,/,/
CN1CCCN(C(=O)c2cc(=O)[nH]c3ccccc23)c2nc3ccccc3nc21,i,-12%,13%,i
COc1ccc(C2C(C#N)=C(N)N(c3ccccc3)C3=C2C(=O)CCC3)cc1Cn1cc([N+](=O)[O-])cn1 (centres undefined),25µM*,-10%,-12%,i
CCCC12CN3CC(CCC)(CN(C1)C3c1c[nH]c3ccccc13)C2=O (centres undefined),i,/,-9%[9.22 µM],i
COc1ccc(NC(=O)c2cc(S(=O)(=O)NCC3COc4ccccc4O3)ccc2F)cc1 (centres undefined),?,6%,35µM*,i
C=CCN1C(=O)[C@@H](CC(=O)NCc2cccc(C(F)(F)F)c2)[C@]2(C(=O)OC)CCCCC=C12,i,/,/,/
Cc1occc1C(=O)N/N=C/c1ccc(-c2ccccc2)cc1,i,-33%,-37%,i
Cc1ccc2cc(C3C(C#N)=C(N)Oc4c3ccc3cccnc43)c(=O)[nH]c2c1 (centres undefined),28µM*,-2%,-22%,i
CC(=O)Nc1ccc(-c2ccnc3c2CC(C)(C(=O)Nc2cccc(C(C)=O)c2)O3)cc1 (centres undefined),i,-3%,26%,i
COc1cccc(-n2cc(-c3ccc(F)cc3)[nH]c2=S)c1,i,1%,11µM*,?
COc1ccc(-c2nc3c4ccccc4ccn3c2Cc2cccc(Cl)c2)cc1OC,i,17%,14µM*,i
S=C(Nc1ccccc1Cl)N(CCN1CCCCC1)Cc1ccco1,i,4%,-13%,i
Cc1ccc(C)c(NC(=S)NC(=O)c2cncc(Br)c2)c1,i,-4%,11µM*,?
CCn1c(C)cc(C(=O)CSc2nnnn2C2CCCC2)c1C,/,1%,20µM*,i

# Screening results deposited in PubChem BioAssay by National Center for Advancing Translational Sciences (NCATS).
